# Data: the supplement of paper PMC6992640
# System: WHIM30 (cells of a triple-negative basal-like breast cancer xenograft)
# Experiment: cell viability of combination (% of vehicle); higher = less cytotoxic
# Conditions: 1 µM; 72 h; partner dose: 10 nM
# Protocol: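 PDX cells were treated for 72 h with each drug at 1 µM plus carfilzomib (10 nM; 100 nM for WHIM2). Luciferase viability is expressed as percent of vehicle.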
row,SMILES,cell viability of combination
1,COC1=C(OC)C(=O)C(CCCCCCCCCCO)=C(C)C1=O [Idebenone] + CC(C)C[C@H](NC(=O)[C@H](CCc1ccccc1)NC(=O)CN1CCOCC1)C(=O)N[C@@H](Cc1ccccc1)C(=O)N[C@@H](CC(C)C)C(=O)[C@@]1(C)CO1 [Carfilzomib],17.5
2,CSc1ccc2c(c1)N(CCC1CCCCN1C)c1ccccc1S2.Cl (stereo not given) [Thioridazine HCl] + CC(C)C[C@H](NC(=O)[C@H](CCc1ccccc1)NC(=O)CN1CCOCC1)C(=O)N[C@@H](Cc1ccccc1)C(=O)N[C@@H](CC(C)C)C(=O)[C@@]1(C)CO1 [Carfilzomib],17.7
3,CC(C)c1nc(N(C)S(C)(=O)=O)nc(-c2ccc(F)cc2)c1C=CC(O)CC(O)CC(=O)[O-].CC(C)c1nc(N(C)S(C)(=O)=O)nc(-c2ccc(F)cc2)c1C=CC(O)CC(O)CC(=O)[O-].[Ca+2] (stereo not given) [Rosuvastatin Calcium] + CC(C)C[C@H](NC(=O)[C@H](CCc1ccccc1)NC(=O)CN1CCOCC1)C(=O)N[C@@H](Cc1ccccc1)C(=O)N[C@@H](CC(C)C)C(=O)[C@@]1(C)CO1 [Carfilzomib],19.6
4,CC1CC(=O)NN=C1c1ccc(NN=C(C#N)C#N)cc1 (stereo not given) [Levosimendan] + CC(C)C[C@H](NC(=O)[C@H](CCc1ccccc1)NC(=O)CN1CCOCC1)C(=O)N[C@@H](Cc1ccccc1)C(=O)N[C@@H](CC(C)C)C(=O)[C@@]1(C)CO1 [Carfilzomib],21.5
5,Cc1c(C(=O)NN2CCCCC2)nn(-c2ccc(Cl)cc2Cl)c1-c1ccc(Cl)cc1 [Rimonabant] + CC(C)C[C@H](NC(=O)[C@H](CCc1ccccc1)NC(=O)CN1CCOCC1)C(=O)N[C@@H](Cc1ccccc1)C(=O)N[C@@H](CC(C)C)C(=O)[C@@]1(C)CO1 [Carfilzomib],16.3
6,Cc1c(-c2ccc(O)cc2)n(Cc2ccc(OCCN3CCCCCC3)cc2)c2ccc(O)cc12.Cl [Bazedoxifene HCl] + CC(C)C[C@H](NC(=O)[C@H](CCc1ccccc1)NC(=O)CN1CCOCC1)C(=O)N[C@@H](Cc1ccccc1)C(=O)N[C@@H](CC(C)C)C(=O)[C@@]1(C)CO1 [Carfilzomib],11.3
7,CC(C)COc1ccc(CNC(=O)N(Cc2ccc(F)cc2)C2CCN(C)CC2)cc1 [Pimavanserin] + CC(C)C[C@H](NC(=O)[C@H](CCc1ccccc1)NC(=O)CN1CCOCC1)C(=O)N[C@@H](Cc1ccccc1)C(=O)N[C@@H](CC(C)C)C(=O)[C@@]1(C)CO1 [Carfilzomib],15.8
8,C1=C\COCc2cc(ccc2OCCN2CCCC2)Nc2nccc(n2)-c2cccc(c2)COC/1 [Pacritinib] + CC(C)C[C@H](NC(=O)[C@H](CCc1ccccc1)NC(=O)CN1CCOCC1)C(=O)N[C@@H](Cc1ccccc1)C(=O)N[C@@H](CC(C)C)C(=O)[C@@]1(C)CO1 [Carfilzomib],11.5
9,CC(C)C1=CC(=C2NNC(=O)N2c2ccc3c(ccn3C)c2)C(=O)C=C1O [Ganetespib (STA-9090)] + CC(C)C[C@H](NC(=O)[C@H](CCc1ccccc1)NC(=O)CN1CCOCC1)C(=O)N[C@@H](Cc1ccccc1)C(=O)N[C@@H](CC(C)C)C(=O)[C@@]1(C)CO1 [Carfilzomib],23.7
10,Cc1nc(NC(=O)N2CCCC2C(N)=O)sc1-c1ccnc(C(C)(C)C(F)(F)F)c1 (stereo not given) + CC(C)C[C@H](NC(=O)[C@H](CCc1ccccc1)NC(=O)CN1CCOCC1)C(=O)N[C@@H](Cc1ccccc1)C(=O)N[C@@H](CC(C)C)C(=O)[C@@]1(C)CO1 [Carfilzomib],20
11,CC(=O)C1(O)Cc2c(O)c3c(c(O)c2C(OC2CC(N)C(O)C(C)O2)C1)C(=O)c1ccccc1C3=O.Cl (stereo not given) [Idarubicin HCl] + CC(C)C[C@H](NC(=O)[C@H](CCc1ccccc1)NC(=O)CN1CCOCC1)C(=O)N[C@@H](Cc1ccccc1)C(=O)N[C@@H](CC(C)C)C(=O)[C@@]1(C)CO1 [Carfilzomib],5.43
12,COc1ccc(CN2CCN(C(c3ccc(F)cc3)c3ccc(F)cc3)CC2)c(OC)c1OC.Cl.Cl [Lomerizine HCl] + CC(C)C[C@H](NC(=O)[C@H](CCc1ccccc1)NC(=O)CN1CCOCC1)C(=O)N[C@@H](Cc1ccccc1)C(=O)N[C@@H](CC(C)C)C(=O)[C@@]1(C)CO1 [Carfilzomib],15.6
13,COc1cc2nccc(Oc3ccc(NC(=O)Nc4cc(C)on4)c(Cl)c3)c2cc1OC [Tivozanib (AV-951)] + CC(C)C[C@H](NC(=O)[C@H](CCc1ccccc1)NC(=O)CN1CCOCC1)C(=O)N[C@@H](Cc1ccccc1)C(=O)N[C@@H](CC(C)C)C(=O)[C@@]1(C)CO1 [Carfilzomib],18.1
14,Cc1cn(-c2cc(NC(=O)c3ccc(C)c(Nc4nccc(-c5cccnc5)n4)c3)cc(C(F)(F)F)c2)cn1 [Nilotinib(AMN-107)] + CC(C)C[C@H](NC(=O)[C@H](CCc1ccccc1)NC(=O)CN1CCOCC1)C(=O)N[C@@H](Cc1ccccc1)C(=O)N[C@@H](CC(C)C)C(=O)[C@@]1(C)CO1 [Carfilzomib],22.2
15,Clc1ccc(CSC(Cn2ccnc2)c2ccc(Cl)cc2Cl)cc1.O=[N+]([O-])O (stereo not given) [Sulconazole Nitrate] + CC(C)C[C@H](NC(=O)[C@H](CCc1ccccc1)NC(=O)CN1CCOCC1)C(=O)N[C@@H](Cc1ccccc1)C(=O)N[C@@H](CC(C)C)C(=O)[C@@]1(C)CO1 [Carfilzomib],14.2
16,C#Cc1cccc(Nc2ncnc3cc(OCCOC)c(OCCOC)cc23)c1.Cl [Erlotinib Hydrochloride] + CC(C)C[C@H](NC(=O)[C@H](CCc1ccccc1)NC(=O)CN1CCOCC1)C(=O)N[C@@H](Cc1ccccc1)C(=O)N[C@@H](CC(C)C)C(=O)[C@@]1(C)CO1 [Carfilzomib],26.3
17,CCOC(=O)C1=C(COCCN)NC(C)=C(C(=O)OC)C1c1ccccc1Cl.O=S(=O)(O)c1ccccc1 (stereo not given) [Amlodipine Besylate] + CC(C)C[C@H](NC(=O)[C@H](CCc1ccccc1)NC(=O)CN1CCOCC1)C(=O)N[C@@H](Cc1ccccc1)C(=O)N[C@@H](CC(C)C)C(=O)[C@@]1(C)CO1 [Carfilzomib],16.5
18,COc1cc2nccc(Oc3ccc(NC(=O)C4(C(=O)Nc5ccc(F)cc5)CC4)cc3)c2cc1OC.O=C(O)CC(O)C(=O)O [Cabozantinib malate (XL184)] + CC(C)C[C@H](NC(=O)[C@H](CCc1ccccc1)NC(=O)CN1CCOCC1)C(=O)N[C@@H](Cc1ccccc1)C(=O)N[C@@H](CC(C)C)C(=O)[C@@]1(C)CO1 [Carfilzomib],16.1
19,CC(C)N=c1cc2n(-c3ccc(Cl)cc3)c3ccccc3nc-2cc1Nc1ccc(Cl)cc1 [Clofazimine] + CC(C)C[C@H](NC(=O)[C@H](CCc1ccccc1)NC(=O)CN1CCOCC1)C(=O)N[C@@H](Cc1ccccc1)C(=O)N[C@@H](CC(C)C)C(=O)[C@@]1(C)CO1 [Carfilzomib],16.7
20,CC(C)(C)Cn1c(N)nc2ccc(-c3[nH]c(C(C)(C)C)nc3-c3ccc(F)cc3)nc21.CS(=O)(=O)O.CS(=O)(=O)O + CC(C)C[C@H](NC(=O)[C@H](CCc1ccccc1)NC(=O)CN1CCOCC1)C(=O)N[C@@H](Cc1ccccc1)C(=O)N[C@@H](CC(C)C)C(=O)[C@@]1(C)CO1 [Carfilzomib],14.4
